# Measured values taken from PubChem BioAssay (EPA / NIEHS).
# Inconclusive results are not listed. Active and inactive are the calls of the source. How the source made its calls: active means hit-call score of the fitted dose curve at least 0.9, where 1 is the maximum; inconclusive means response in the unintended direction; inactive means score below 0.9.
# Molecular target: human Fibroblast Growth Factor Receptor 1 (FGFR1), FGFR1 (gene 2260) (UniProt P11362)
# Assay: NVS_ENZ_hFGFR1: NovaScreen (NVS) Enzymatic Assay for human Fibroblast Growth Factor Receptor 1 (FGFR1) (AID 2283159);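 on AC50: hits lower the signal so potencies describe inhibitors of the kinase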
# Protocol: (§1) NVS_ENZ_hFGFR1 is a biochemical, single-readout assay that uses extracted gene-proteins in a cell-free assay. Measurements were taken 1 hour after chemical dosing in a 384-well plate.NVS_ENZ_hFGFR1 is one of one assay component(s) measured or calculated from the NVS_ENZ_hFGFR1 assay. It is designed to make measurements of enzyme activity, a form of enzyme reporter, as detected with fluorescence intensity signals by Fluorescence and electrophoretic mobility shift technology.Data from the assay component NVS_ENZ_hFGFR1 was analyzed into 1 assay endpoint. This assay endpoint, NVS_ENZ_hFGFR1, was analyzed in the positive analysis fitting direction relative to DMSO as the negative control and baseline of activity. Using a type of enzyme reporter, loss-of-signal activity can be used to understand changes in the enzymatic activity as they relate to the gene FGFR1. Furthermore, this assay endpoint can be referred to as a primary readout, because this assay has produced multiple assay endpoints where this one serves a enzymatic activity function. To generalize the intended target to other relatable targets, this assay endpoint is annotated to the kinase intended target family, where the subfamily is receptor tyrosine kinase.
# Binding assays used specific radioligands (tritiated, iodinated) with non-radioactive competitive displacement ligands in agonist or antagonist protocols (as indicated) and various reference compounds and inhibitors to titrate specific binding to receptors and transporters. Most enzyme assays (CYPs, kinases, phosphatases, proteases, HDACs) used recombinant protein and specific substrates (fluorescence mostly, some colorimetric and radioactive) and inhibitors, followed by a biochemical separation of substrate and product. All assays for the biochemical HTS were initially run in duplicate at a single concentration (10 uM for CYP450 assays and 25 uM for all others). […] Each assay was run with positive and negative controls, and concurrent controls on every plate. The follow-up (secondary) screen tested active chemical-pairs in concentration series, as well as a few additional assays not tested in the primary screen, some selected negative inactives, and several cases re-run in the concentration series for confirmatory purposes.
# human Fibroblast Growth Factor Receptor 1 (FGFR1), FGFR1 (gene 2260), sequence (P11362 whole entry, looked up): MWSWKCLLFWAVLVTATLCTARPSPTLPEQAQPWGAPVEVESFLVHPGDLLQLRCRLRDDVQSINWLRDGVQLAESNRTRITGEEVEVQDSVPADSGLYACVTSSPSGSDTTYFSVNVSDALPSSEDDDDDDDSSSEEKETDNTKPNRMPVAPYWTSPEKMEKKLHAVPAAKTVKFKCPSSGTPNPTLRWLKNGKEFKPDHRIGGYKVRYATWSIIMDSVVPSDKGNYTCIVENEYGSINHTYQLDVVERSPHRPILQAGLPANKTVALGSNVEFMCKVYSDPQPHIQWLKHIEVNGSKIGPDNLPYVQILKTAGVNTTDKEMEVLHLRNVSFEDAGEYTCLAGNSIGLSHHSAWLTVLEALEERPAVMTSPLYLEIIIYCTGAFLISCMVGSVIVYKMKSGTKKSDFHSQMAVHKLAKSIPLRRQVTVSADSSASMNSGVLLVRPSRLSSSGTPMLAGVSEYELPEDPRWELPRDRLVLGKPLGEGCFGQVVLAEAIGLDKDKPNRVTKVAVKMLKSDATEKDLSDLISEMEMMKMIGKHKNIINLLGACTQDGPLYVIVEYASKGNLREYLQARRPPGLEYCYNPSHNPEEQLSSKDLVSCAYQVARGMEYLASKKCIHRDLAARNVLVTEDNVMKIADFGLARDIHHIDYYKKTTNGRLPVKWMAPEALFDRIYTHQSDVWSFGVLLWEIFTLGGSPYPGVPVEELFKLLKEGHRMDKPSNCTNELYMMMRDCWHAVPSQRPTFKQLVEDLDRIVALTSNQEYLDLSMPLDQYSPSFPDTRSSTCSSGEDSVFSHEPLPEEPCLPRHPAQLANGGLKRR
Compound,outcome,AC50
O=[N+]([O-])c1ccccc1,inactive,–
ClC1=C(Cl)C2(Cl)C3C(Cl)C(Cl)CC3C1(Cl)C2(Cl)Cl (stereo not given),inactive,–
CSC(C)(C)C=NO,inactive,–
CC1(C)CN=C(NN=C(/C=C/c2ccc(C(F)(F)F)cc2)/C=C/c2ccc(C(F)(F)F)cc2)NC1,–,13.6 µM (active)
O=P1(N(CCCl)CCCl)NCCCO1 (stereo not given),inactive,–
CCNc1nc(Cl)nc(NC(C)(C)C)n1,inactive,–
CCCCN(CCCC)N=O,inactive,–
ClC(Cl)(Cl)c1ccccc1,inactive,–

# Molecular target: Glycogen synthase kinase-3 beta (Homo sapiens) (UniProt P49841)
# Assay: NVS_ENZ_hGSK3b: NovaScreen (NVS) Enzymatic Assay for human Glycogen Synthase Kinase-3 beta (GSK3b) (AID 2283165)
# Summary of the method: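 Recombinant enzyme with specific fluorescent substrate, 1 h, product separated by electrophoretic mobility shift. Primary duplicate screen at 25 uM; actives (e.g. 30% inhibition) followed in singleton concentration-response to 50 uM. Signal loss fitted versus DMSO.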
# Glycogen synthase kinase-3 beta (Homo sapiens), sequence (P49841 whole entry, looked up): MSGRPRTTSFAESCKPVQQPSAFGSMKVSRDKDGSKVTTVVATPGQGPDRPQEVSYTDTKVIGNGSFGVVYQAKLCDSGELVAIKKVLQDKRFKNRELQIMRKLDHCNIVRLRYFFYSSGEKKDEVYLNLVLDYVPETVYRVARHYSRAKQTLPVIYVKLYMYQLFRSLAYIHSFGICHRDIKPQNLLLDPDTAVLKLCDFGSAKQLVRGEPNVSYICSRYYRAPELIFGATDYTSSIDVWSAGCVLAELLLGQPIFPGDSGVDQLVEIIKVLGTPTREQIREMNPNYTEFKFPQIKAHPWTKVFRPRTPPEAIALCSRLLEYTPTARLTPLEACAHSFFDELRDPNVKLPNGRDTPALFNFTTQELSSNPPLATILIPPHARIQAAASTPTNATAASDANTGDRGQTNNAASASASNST
row,Compound,outcome
1,CC(C)(C)c1ccc(O)cc1,inactive
2,CCOS(=O)(=O)OCC,inactive
3,Nc1ccc2ccccc2c1,inactive
4,CC(C)(C)OOC(C)(C)C,inactive
5,OCC1CO1 (stereo not given),inactive
6,c1ccc(OP(Oc2ccccc2)Oc2ccccc2)cc1,inactive
7,CCOC(=O)c1ccccc1C(=O)OCC,inactive
8,Cc1ccc(O)cc1C,inactive
9,CCC(C)(C)c1ccc(O)cc1,inactive

# Molecular target: human Mitogen-Activated Protein Kinase 1 (MAPK 1), MAPK1 (gene 5594) (UniProt P28482)
# Assay: NVS_ENZ_hMAPK1: NovaScreen (NVS) Enzymatic Assay for human Mitogen-Activated Protein Kinase 1 (MAPK 1) (AID 2283175)
# Protocol: as §1, with “NVS_ENZ_hMAPK1” for “NVS_ENZ_hFGFR1”, “plate.NVS_ENZ_hMAPK1” for “plate.NVS_ENZ_hFGFR1”, “NVS_ENZ_hMAPK1,” for “NVS_ENZ_hFGFR1,”, “MAPK1.” for “FGFR1.”, “serine/threonine” for “receptor tyrosine”
# Binding assays used specific radioligands (tritiated, iodinated) with non-radioactive competitive displacement ligands in agonist or antagonist protocols (as indicated) and various reference compounds and inhibitors to titrate specific binding to receptors and transporters. Most enzyme assays (CYPs, kinases, phosphatases, proteases, HDACs) used recombinant protein and specific substrates (fluorescence mostly, some colorimetric and radioactive) and inhibitors, followed by a biochemical separation of substrate and product. All assays for the biochemical HTS were initially run in duplicate at a single concentration (10 uM for CYP450 assays and 25 uM for all others). […]
# human Mitogen-Activated Protein Kinase 1 (MAPK 1), MAPK1 (gene 5594), sequence (P28482 whole entry, looked up): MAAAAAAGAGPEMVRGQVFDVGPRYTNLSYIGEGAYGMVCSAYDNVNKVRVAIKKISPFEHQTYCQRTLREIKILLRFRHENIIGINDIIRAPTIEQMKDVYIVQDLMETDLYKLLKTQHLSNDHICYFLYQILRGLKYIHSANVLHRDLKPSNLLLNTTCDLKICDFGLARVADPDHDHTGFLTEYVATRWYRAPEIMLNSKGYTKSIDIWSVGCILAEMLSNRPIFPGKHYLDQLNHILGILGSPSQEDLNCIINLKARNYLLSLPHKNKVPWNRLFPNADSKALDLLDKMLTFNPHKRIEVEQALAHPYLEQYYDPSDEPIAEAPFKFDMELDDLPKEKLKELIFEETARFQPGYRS
row,Compound,outcome
1,ClC1=C(Cl)C2(Cl)C3C(Cl)C(Cl)CC3C1(Cl)C2(Cl)Cl (stereo not given),inactive
2,CC(C)(C)OOC(C)(C)C,inactive
3,Cc1ccc(O)cc1C,inactive
